ALOX12 inhib – 12-hLO (ALOX12) enzyme inhibition; Potency, µM (titrated, usually from 57.1 µM), hits mostly inhibitors; P18054; purified 12-hLO, xylenol orange hydroperoxide absorbance; 0.12% of 150,000 active; AID 1452; active means well fitted inhibition curve with a large enough effect; inconclusive means small, poorly fitted or top-dose-only effect; further: nearly all actives have a fitted effect of over 55% in size
Target sequence (P18054 whole entry, looked up): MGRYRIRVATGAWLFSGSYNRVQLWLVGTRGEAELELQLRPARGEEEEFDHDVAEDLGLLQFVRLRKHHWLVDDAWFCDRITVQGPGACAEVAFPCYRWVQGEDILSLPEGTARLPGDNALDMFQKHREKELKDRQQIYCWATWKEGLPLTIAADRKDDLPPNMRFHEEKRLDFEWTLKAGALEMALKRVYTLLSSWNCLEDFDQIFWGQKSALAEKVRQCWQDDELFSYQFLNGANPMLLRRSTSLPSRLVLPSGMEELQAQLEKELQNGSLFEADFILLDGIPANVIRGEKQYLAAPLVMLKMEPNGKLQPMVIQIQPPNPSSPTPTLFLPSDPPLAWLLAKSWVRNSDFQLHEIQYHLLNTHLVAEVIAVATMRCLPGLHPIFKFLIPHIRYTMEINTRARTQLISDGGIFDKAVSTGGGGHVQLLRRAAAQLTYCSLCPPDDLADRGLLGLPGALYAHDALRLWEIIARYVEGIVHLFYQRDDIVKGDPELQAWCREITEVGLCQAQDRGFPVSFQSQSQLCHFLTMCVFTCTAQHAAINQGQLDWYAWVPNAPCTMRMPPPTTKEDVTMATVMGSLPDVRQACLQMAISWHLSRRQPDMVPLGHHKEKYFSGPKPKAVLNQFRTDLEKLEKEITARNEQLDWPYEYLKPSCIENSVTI
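Purified human 12hLO (150 nM), preincubated 15 min with compound, then 40 uM arachidonic acid for 30 min, room temperature, Hepes pH 7.0 with 0.01% Triton X-100. Hydroperoxide detected by ferrous iron/xylenol orange; 573/405 nm absorbance ratio gives reaction progress.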
HPGD inh – blocks human HPGD enzyme activity; 4.3% of 150,000 active; AID 894; Potency, µM, most hits filed as inhibitors; purified HPGD, NADH fluorescence kinetic, PGE2 substrate; P15428
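NADH formation kinetics: reaction with 30 uM PGE2 and 1 mM NAD+ (final), 20 nM enzyme, Tris-HCl pH 8 with Tween 20, after 15 min compound preincubation at room temperature. Fluorescence change, last versus first of five reads.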
PNC assembly inh – inhibitors of perinucleolar compartment assembly. PC3M PTB-GFP, PNC prevalence imaging, 16 h; active compounds read low. activity change (PNC), negative = inhibition, % at 10 µM. 3.1% of 140,000 active;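 active means readout at or below -70, meaning at least 70% loss of cells showing the perinucleolar compartment, a nuclear body marking cancer cells; inconclusive means readout between -30 and a set limit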
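Compounds are pinned in duplicate onto adhered PC3M cells stably expressing GFP-tagged PTB and incubated 16 h at 37 C. Cells are then fixed, nuclei stained with Hoechst, and PNC-positive cells counted.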
ALDH1A1 block – ALDH1A1 (human) enzyme inhibition. Purified ALDH1A1, NADH fluorescence, propionaldehyde substrate. Potency, µM (series often up to 75.3 µM), hits mostly inhibitors. 7.3% of 220,000 active
Lamin A splicing – LMNA splicing modulation; Potency, µM (titrated, usually from 46.1 µM), hits mostly inhibitors; 0.01% of 200,000 active; HeLa LMNA splicing GFP/RFP minigene ratio, 48 h; active means well fitted inhibition curve with a large enough effect in the signal ratio, with a control signal flat, not every such curve was filed as active; inconclusive means small, poorly fitted or top-dose-only effect, or effect the other way, or a change in a side signal; the % refers to the signal ratio
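S3 HeLa cells stably expressing lamin A-EGFP splicing minigene plus DsRed2, 600 cells/well, 48 h compound exposure at 37C. Laser-scanning cytometry; analysed as GFP (500-530 nm)/RFP (575-640 nm) total intensity ratio; 0.5% DMSO vehicle.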
Large screens that a line does not name were inactive. The list is not random: actives were taken first. Their share in the collection is about 10%. Unless noted, the call rests on the fitted dose curve; in most records, active means well fitted inhibition curve with a large enough effect (not every such curve was filed as active); inconclusive means small, poorly fitted or top-dose-only effect, or another doubt; inactive means no such curve, though single readings can be large or run the other way.

CCc1ccc(-c2csc3[n+]2CCN3C(C)=O)cc1	HPGD inh 14.1µM, ALDH1A1 block inconclusive
COc1ccccc1NC(=O)CN1CCN(CC(=O)Nc2ccc(OCc3ccccc3)cc2)CC1	ALDH1A1 block inconclusive
CC1(C2CC2)NC(=O)N(CC(=O)Nc2ccccc2-c2ccccc2)C1=O (stereo unspecified)	ALDH1A1 block 18µM (no result: ALOX12 inhib, HPGD inh, PNC assembly inh)
Cc1noc(NS(=O)(=O)c2ccc(NC(=O)CSc3nc4c(cc3C#N)CCC4)cc2)c1C	HPGD inh 31.6µM, ALDH1A1 block inconclusive
CC(=O)c1ccc(-n2c(CCC(=O)O)ccc2-c2cccs2)cc1	PNC assembly inh inconclusive, ALDH1A1 block 3.5µM
CCOc1ccccc1Nc1nc(-c2sc(NC(=O)c3ccc([N+](=O)[O-])cc3)nc2C)cs1	ALDH1A1 block 0.794µM, Lamin A splicing inconclusive
CSc1nc(-c2ccco2)nn1C(=O)c1ccc(C)cc1	HPGD inh inconclusive
COCC(=O)N1CCC2(CC1)CCN(C(=O)Nc1cccc(C#N)c1)CC2	none (no result: PNC assembly inh, Lamin A splicing)
CCNc1ncc2nc(CCc3ccccc3)c(=O)n(-c3ccccc3)c2n1	HPGD inh inconclusive, ALDH1A1 block inconclusive (no result: PNC assembly inh, Lamin A splicing)
CC1(C)O[C@H]2C[C@@H]3[C@H]4CCC5=CC(=O)CC[C@@]5(C)[C@]4(F)[C@@H](O)C[C@@]3(C)[C@@]2(C(=O)CCl)O1	Lamin A splicing inconclusive (no result: PNC assembly inh)
CCC[C@@H]1C[C@@H](C(=O)N[C@@H]([C@H]2O[C@H](SC)[C@H](O)[C@@H](O)[C@H]2O)[C@@H](C)O)N(C)C1	none (no result: PNC assembly inh)
O=C(COc1ccc(Cl)cc1)NCc1nnc2c3ccccc3c(-c3ccccc3)nn12	PNC assembly inh -108.5, ALDH1A1 block inconclusive, Lamin A splicing inconclusive
Cc1ccc(C)c(NC(=O)N2CCC(CN3CCOCC3)CC2)c1	none (no result: ALOX12 inhib, HPGD inh, PNC assembly inh, ALDH1A1 block)
COC(=O)c1scc(-c2ccc(C)cc2)c1S(=O)(=O)N1CCN(c2ccc(F)cc2)CC1	none (no result: ALOX12 inhib, HPGD inh, PNC assembly inh, ALDH1A1 block)
COc1ccc(NC(=O)Cn2cnc3sc(C)c(S(=O)(=O)N4CCN(C)CC4)c3c2=O)cc1OC	none (no result: ALOX12 inhib, HPGD inh, PNC assembly inh)
CCCOC(=O)c1c(N)sc(C(=O)OCC)c1C	none
CCCc1cc(=O)[nH]c2nnc(SCC)n12	none (no result: ALOX12 inhib, HPGD inh, PNC assembly inh, ALDH1A1 block)
O=C(/C=C/C=C/c1ccccc1)c1ccco1	ALDH1A1 block 28µM (no result: ALOX12 inhib, HPGD inh, PNC assembly inh, Lamin A splicing)
O=C(c1ccccc1Cl)N1CCc2ccccc2C1	HPGD inh 4.47µM, ALDH1A1 block inconclusive, Lamin A splicing inconclusive
COC1=CC(=O)C(C(=O)c2ccccc2)=CC1=O	HPGD inh 4.5µM, ALDH1A1 block inconclusive (no result: PNC assembly inh)
O=C(/C=C(\O)c1ccccc1)c1ccccc1O	HPGD inh 20µM (no result: PNC assembly inh, Lamin A splicing)
O=C(CCSCc1ccc(Cl)cc1)NC1CCCC1	HPGD inh 18µM
CCOc1cc(NC(=O)c2cccs2)c(OCC)cc1NC(=O)CCC(=O)NCC1CCCO1 (stereo unspecified)	none (no result: ALOX12 inhib, HPGD inh, PNC assembly inh, Lamin A splicing)
CC1C=C[C@@H]2[C@H](C1)C(=O)N(Cc1ccccc1)[C@H]2c1ccccc1Br (stereo partly specified)	ALDH1A1 block inconclusive (no result: PNC assembly inh, Lamin A splicing)
O=C(Nc1ccccc1)N1CC2(CCN(C(=O)c3cccc(F)c3)CC2)C1	none (no result: PNC assembly inh, Lamin A splicing)
CC(NC(=O)Cc1ccc(-c2ccccc2)cc1)c1ccccc1 (stereo unspecified)	HPGD inh 14µM, ALDH1A1 block 11µM
O=C(CSc1nc2ccccc2[nH]1)N1CCN(S(=O)(=O)c2ccc(Cl)cc2)CC1	none
CCC(=O)N1CCc2cc(Br)cc(S(=O)(=O)N3CCCCCC3)c21	PNC assembly inh -100.0
Cc1ccc(NC(=O)CCC(=O)N2Cc3ccccc3Oc3ncccc32)c(C)c1	none (no result: ALOX12 inhib, HPGD inh, PNC assembly inh, ALDH1A1 block)
COC(=O)c1cnn(-c2ccc(C(=O)Nc3cc(OC)c(OC)c(OC)c3)cc2)c1N	none (no result: ALOX12 inhib, HPGD inh, PNC assembly inh, ALDH1A1 block)
COC(=O)/C(=C/c1ccco1)NC(=O)c1ccccc1	none
COc1cc(C(=O)N2CCN(Cc3ccccc3C(F)(F)F)CC2)cc(OC)c1OC	PNC assembly inh inconclusive, ALDH1A1 block inconclusive, Lamin A splicing inconclusive
O=C(Nc1ccc2c(c1)OCCO2)c1cccs1	HPGD inh 20µM, PNC assembly inh inconclusive, ALDH1A1 block inconclusive
O=S(=O)(NCC(c1cccnc1)N1CCN(c2ccccc2)CC1)c1cccs1 (stereo unspecified)	PNC assembly inh inconclusive, ALDH1A1 block 2.5µM
Cc1cccc(N)c1-c1c(C)cccc1N	none (no result: ALOX12 inhib, HPGD inh, PNC assembly inh)
COc1ccccc1CNC(=O)C1CCC1	HPGD inh 14.1µM
CCN1C2=C(C(=O)CCC2)C(c2ccc(O)c(Br)c2)C2=C1CCCC2=O	ALDH1A1 block inconclusive
